Assay [1] has as its target Thyrotropin-releasing hormone receptor (Homo sapiens) (UniProt P34981). Put plainly: qHTS assay to identify small molecule agonists of the thyrotropin-releasing hormone receptor (TRHR) signaling pathway (AID 1346891; calls by dose curve; further: series mostly up to about 58 µM). The gist of the method: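 Readout was intracellular calcium fluorescence in TRHR-Hek293 cells. Cells were incubated 18 h, dye-loaded 2 h at 37 °C, and treated with compound in agonist mode.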
For orientation: qHTS replaces the single test concentration by a dilution series.

Assay [2] in a line: Human pregnane X receptor (PXR) small molecule agonists, qHTS cell viability counter screen (AID 1346977). Further: nearly all actives have a fitted effect of over 50% in size. The gist of the method:
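In each well, the PXR reporter HepG2 line was checked for viability: CellTiter-Fluor reagent added 23hr post-dosing, fluorescence read after 1hr incubation at 37C.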

Assay [3] is described as follows: Caspase-3/7 induction in HepG2 cells by small molecules, qHTS assay (AID 1346978). Further: nearly all actives have a fitted effect of over 15% in size. The gist of the method: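 Wild-type HepG2 cells, 2,000/well, settled 5 hr at 37 C and 5% CO2, then compound-treated for 17 hr; caspase-3/7 activity read by luminescent Caspase-Glo 3/7 after 30 min at room temperature.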
Assay [4] in a line: Caspase-3/7 induction in CHO-K1 cells by small molecules, qHTS cell viability counter screen (AID 1346979). Further: nearly all actives have a fitted effect of over 35% in size. In short, it runs like this:
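Following a 5hr settling period, CHO-K1 cells at 1,500 per well received DMSO-dissolved compounds. Cell viability was quantified 16hr later by CellTiter-Fluor fluorescence, measured after 1hr with reagent at 37C.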

The nature of assay [5]: Caspase-3/7 induction in HepG2 cells by small molecules, qHTS cell viability counter screen (AID 1346981). Further: series mostly up to about 92 µM; nearly all actives have a fitted effect of over 30% in size. In short, it runs like this:
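Steps: seed 2,000 HepG2 cells per well; incubate 5 hr at 37 C; pin-add compounds in DMSO; incubate 16 hr; add CellTiter-Fluor; after 1 hr at 37 C and 5% CO2, read fluorescence.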

The target in assay [6] is Nuclear receptor subfamily 1 group I member 2 (Homo sapiens) (UniProt O75469). Kind of assay: Human pregnane X receptor (PXR) small molecule agonists, qHTS assay (AID 1346982). Further: nearly all actives have a fitted effect of over 35% in size. In short, it runs like this: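 Agonist mode qHTS: PXR-Luc HepG2 cells plated 5 hr before DMSO-dissolved compounds were pinned in, cultured 24 hr at 37 C, 5% CO2; ONE-Glo luminescence readout.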
Nuclear receptor subfamily 1 group I member 2 (Homo sapiens), sequence (O75469 whole entry, looked up): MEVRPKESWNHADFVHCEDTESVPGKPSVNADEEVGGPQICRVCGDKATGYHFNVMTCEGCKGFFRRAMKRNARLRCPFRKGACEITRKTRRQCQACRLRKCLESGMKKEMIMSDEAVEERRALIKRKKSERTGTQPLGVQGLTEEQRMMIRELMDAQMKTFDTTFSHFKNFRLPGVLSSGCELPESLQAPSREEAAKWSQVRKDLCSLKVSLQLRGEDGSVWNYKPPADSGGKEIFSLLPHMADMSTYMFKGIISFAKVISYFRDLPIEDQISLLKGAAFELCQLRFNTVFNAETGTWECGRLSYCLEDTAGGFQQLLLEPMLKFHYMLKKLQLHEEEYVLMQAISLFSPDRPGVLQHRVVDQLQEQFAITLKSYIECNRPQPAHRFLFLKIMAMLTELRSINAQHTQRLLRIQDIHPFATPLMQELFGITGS
In assay [7] the target is Nuclear receptor subfamily 1 group I member 2 (Rattus norvegicus) (UniProt Q9R1A7). Kind of assay: Rat pregnane X receptor (rPXR) activation by small molecules, qHTS assay (AID 1346983). Further: nearly all actives have a fitted effect of over 20% in size. Particulars: rPXR luciferase reporter cells, One-Glo luminescence, 24 h; hits give high values. In short, it runs like this:
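Cell-based rPXR activation assay: rPXR cells, 2,000 per well, rested 5hr at 37 C, then exposed to compounds in DMSO for 24 hr at 37 C. Luciferase activity read by One-Glo luminescence after 30 min at room temperature.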

The target of assay [8] is Nuclear receptor subfamily 1 group I member 2 (Homo sapiens) (UniProt O75469). Kind of assay: CYP3A4 induction through human pregnane X receptor (PXR) by small molecules, qHTS assay (AID 1346984). Further: nearly all actives have a fitted effect of over 40% in size. The gist of the method: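 Steps: seed DPX-2 cells, 5 hr at 37C; pin-transfer compounds; 24 hr at 37C; add Luciferin-IPA (3uM final), 3 hr at 37C; add One-Glo, 30 min RT; read luminescence.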

For assay [9] the target is unchanged. Kind of assay: Human pregnane X receptor (PXR) activation by small molecules, qHTS assay (AID 1346985). Further: nearly all actives have a fitted effect of over 40% in size. In short, it runs like this:
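DPX-2 cells (HepG2 co-transfected with a PXR response element and a CYP3A4-promoter luciferase construct) were seeded at 2,000 per well, rested 5 hr at 37C, then exposed to DMSO-dissolved compounds for 24 hr. Activation was read as luciferase luminescence.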

Assay [10] deals with Cytochrome P450 2D6 (Homo sapiens) (UniProt P10635). Put plainly: Cytochrome P450 Family 2 Subfamily D Member 6 (CYP2D6) small molecule antagonists: luciferase reporter qHTS assay (AID 1671196). Further: nearly all actives have a fitted effect of over 50% in size. Further: potency means the concentration at half of the fitted maximal effect. On activity change, negative = inhibition: series mostly up to about 120 µM. In short, it runs like this: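 P450-Glo format: CYP2D6 converts a proluciferin substrate to luciferin in an NADPH-driven reaction lasting 1 h at room temperature. Light output, proportional to CYP2D6 activity, reflects interference by test chemicals.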
Cytochrome P450 2D6 (Homo sapiens), sequence (P10635 whole entry, looked up): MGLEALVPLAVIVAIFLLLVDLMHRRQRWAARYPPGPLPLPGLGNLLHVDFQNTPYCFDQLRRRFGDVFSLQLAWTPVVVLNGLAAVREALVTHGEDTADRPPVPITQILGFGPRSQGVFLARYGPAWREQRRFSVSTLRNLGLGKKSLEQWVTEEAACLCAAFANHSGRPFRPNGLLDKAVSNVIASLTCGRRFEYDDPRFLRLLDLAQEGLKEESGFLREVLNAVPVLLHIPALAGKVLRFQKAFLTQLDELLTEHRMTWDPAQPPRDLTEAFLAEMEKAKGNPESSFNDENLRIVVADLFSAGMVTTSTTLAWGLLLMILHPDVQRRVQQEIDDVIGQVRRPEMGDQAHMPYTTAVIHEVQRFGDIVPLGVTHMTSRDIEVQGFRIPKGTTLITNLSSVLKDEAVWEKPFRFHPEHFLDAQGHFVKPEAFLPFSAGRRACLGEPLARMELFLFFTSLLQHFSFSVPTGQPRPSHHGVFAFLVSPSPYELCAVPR
On the technique in general: Reporter assays use an easily measured gene product as a stand-in for the process of interest.

Assay [11] has as its target Cytochrome P450 2C19 (Homo sapiens) (UniProt P33261). Put plainly: Cytochrome P450 Family 2 Subfamily C Member 19 (CYP2C19) small molecule antagonists: luciferase reporter qHTS assay (AID 1671197). Further: nearly all actives have a fitted effect of over 65% in size. Further: potency means the concentration at half of the fitted maximal effect. On activity change, negative = inhibition: series mostly up to about 120 µM. The gist of the method:
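Compounds were tested on CYP2C19 activity via proluciferin conversion to luciferin. The 37C, 1 h reaction followed NADPH addition; detection reagent stopped it.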

The target of assay [12] is Cytochrome P450 2C9 (Homo sapiens) (UniProt P11712). Kind of assay: Cytochrome P450 Family 2 Subfamily C Member 9 (CYP2C9) small molecule antagonists: luciferase reporter qHTS assay (AID 1671198). Further: nearly all actives have a fitted effect of over 50% in size. Further: potency means the concentration at half of the fitted maximal effect. On activity change, negative = inhibition: series mostly up to about 120 µM. In short, it runs like this: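 P450-Glo proluciferin substrate with CYP2C9 enzyme; 10 min RT preincubation, then NADPH regeneration 1 h at 37C; luciferin detection reagent 20 min RT, luminescence in relative luminescence units.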
Cytochrome P450 2C9 (Homo sapiens), sequence (P11712 whole entry, looked up): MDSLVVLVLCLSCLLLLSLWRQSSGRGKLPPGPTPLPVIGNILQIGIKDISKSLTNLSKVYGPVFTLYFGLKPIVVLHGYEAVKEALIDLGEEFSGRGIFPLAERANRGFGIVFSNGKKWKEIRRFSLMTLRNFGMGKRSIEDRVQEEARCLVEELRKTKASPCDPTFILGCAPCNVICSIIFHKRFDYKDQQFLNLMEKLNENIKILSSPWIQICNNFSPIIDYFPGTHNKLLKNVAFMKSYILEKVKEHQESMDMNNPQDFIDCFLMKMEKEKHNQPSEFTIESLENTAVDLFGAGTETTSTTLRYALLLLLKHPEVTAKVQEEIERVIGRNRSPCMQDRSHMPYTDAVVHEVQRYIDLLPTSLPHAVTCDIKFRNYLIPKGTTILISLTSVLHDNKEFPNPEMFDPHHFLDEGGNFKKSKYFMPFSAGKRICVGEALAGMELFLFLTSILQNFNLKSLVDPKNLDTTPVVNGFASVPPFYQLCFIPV

Assay [13] deals with Voltage-gated inwardly rectifying potassium channel KCNH2 (Homo sapiens) (UniProt Q12809). Put plainly: Human Ether-a-go-go-Related Gene (hERG) channel small molecule antagonists: fluorescence cell-based qHTS assay (AID 1671200). Further: nearly all actives have a fitted effect of over 50% in size. Further: potency means the concentration at half of the fitted maximal effect.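 On activity change, negative = inhibition: hERG-expressing U2OS cells given a thallium stimulus after FluxOR II dye loading; series mostly up to about 77 µM.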 The gist of the method:
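In this thallium-flux screen, overnight-cultured U2OS cells bearing the channel are dye-loaded in darkness for an hour, rested 10 min at room temperature, and then monitored kinetically at 480/540 nm for two minutes post-stimulus.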
(In general: hERG is a cardiac potassium channel; its block is linked to QT prolongation.)

Assay [14] addresses Cytochrome P450 3A4 (Homo sapiens) (UniProt P08684). Put plainly: Cytochrome P450 Family 3 Subfamily A Member 4 (CYP3A4) small molecule antagonists: luciferase reporter qHTS assay (AID 1671201). In short, it runs like this:
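CYP3A4 activity was followed with a P450-Glo proluciferin substrate. Test compounds in DMSO were preincubated 10 min; NADPH regeneration then ran 1 h, and light output was read 20 min after detection reagent.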

Assay [15] can be described thus: Caspase-3/7 induction in CHO-K1 cells by small molecules, qHTS assay (AID 1346980). Further: nearly all actives have a fitted effect of over 15% in size. The gist of the method:
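Wild-type CHO-K1 cells exposed to compounds for 17hr at 37 C, 5% CO2. Caspase-3/7 activity then measured by Caspase-Glo 3/7 luminescence after 30min at room temperature.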

The target in assay [16] is Cytochrome P450 1A2 (Homo sapiens) (UniProt P05177). Put plainly: Cytochrome P450 Family 1 Subfamily A Member 2 (CYP1A2) small molecule antagonists: luciferase reporter qHTS assay (AID 1671199). Further: nearly all actives have a fitted effect of over 50% in size. Further: potency means the concentration at half of the fitted maximal effect. On activity change, negative = inhibition: series mostly up to about 120 µM. The gist of the method: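 Inhibition of CYP1A2 conversion of proluciferin to luciferin, detected by luminescence. Reaction run 1 h at room temperature with NADPH regeneration after brief compound preincubation.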
Cytochrome P450 1A2 (Homo sapiens), sequence (P05177 whole entry, looked up): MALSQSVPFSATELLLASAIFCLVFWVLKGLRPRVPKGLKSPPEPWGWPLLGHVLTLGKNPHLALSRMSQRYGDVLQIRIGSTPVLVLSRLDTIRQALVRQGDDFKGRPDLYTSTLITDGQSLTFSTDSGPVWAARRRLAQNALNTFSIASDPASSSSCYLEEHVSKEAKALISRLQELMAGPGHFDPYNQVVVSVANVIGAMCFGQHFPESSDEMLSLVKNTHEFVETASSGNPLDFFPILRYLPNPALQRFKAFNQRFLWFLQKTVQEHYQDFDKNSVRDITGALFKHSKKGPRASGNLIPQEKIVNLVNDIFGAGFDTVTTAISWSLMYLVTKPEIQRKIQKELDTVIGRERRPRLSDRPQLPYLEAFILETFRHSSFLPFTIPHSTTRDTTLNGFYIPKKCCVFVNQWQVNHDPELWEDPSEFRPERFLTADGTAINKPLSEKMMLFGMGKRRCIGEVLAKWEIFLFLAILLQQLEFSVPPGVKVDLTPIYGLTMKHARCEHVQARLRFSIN

Values without a mark were called inactive. Inconclusive results are not listed. Calls of active or inactive are those of the source. Unless noted, the call rests on the fitted dose curve; in most records, active means well fitted curve in the direction sought with a large enough effect in the repeat runs; inconclusive means weak or mixed curves; inactive means no such curve, though single readings can be large; an effect the other way counts as inactive or inconclusive.
On the % scale 0 is the no-effect control and ±100 the full control effect.

Voltage-gated inwardly rectifying potassium channel KCNH2 (Homo sapiens), sequence (Q12809 whole entry, looked up): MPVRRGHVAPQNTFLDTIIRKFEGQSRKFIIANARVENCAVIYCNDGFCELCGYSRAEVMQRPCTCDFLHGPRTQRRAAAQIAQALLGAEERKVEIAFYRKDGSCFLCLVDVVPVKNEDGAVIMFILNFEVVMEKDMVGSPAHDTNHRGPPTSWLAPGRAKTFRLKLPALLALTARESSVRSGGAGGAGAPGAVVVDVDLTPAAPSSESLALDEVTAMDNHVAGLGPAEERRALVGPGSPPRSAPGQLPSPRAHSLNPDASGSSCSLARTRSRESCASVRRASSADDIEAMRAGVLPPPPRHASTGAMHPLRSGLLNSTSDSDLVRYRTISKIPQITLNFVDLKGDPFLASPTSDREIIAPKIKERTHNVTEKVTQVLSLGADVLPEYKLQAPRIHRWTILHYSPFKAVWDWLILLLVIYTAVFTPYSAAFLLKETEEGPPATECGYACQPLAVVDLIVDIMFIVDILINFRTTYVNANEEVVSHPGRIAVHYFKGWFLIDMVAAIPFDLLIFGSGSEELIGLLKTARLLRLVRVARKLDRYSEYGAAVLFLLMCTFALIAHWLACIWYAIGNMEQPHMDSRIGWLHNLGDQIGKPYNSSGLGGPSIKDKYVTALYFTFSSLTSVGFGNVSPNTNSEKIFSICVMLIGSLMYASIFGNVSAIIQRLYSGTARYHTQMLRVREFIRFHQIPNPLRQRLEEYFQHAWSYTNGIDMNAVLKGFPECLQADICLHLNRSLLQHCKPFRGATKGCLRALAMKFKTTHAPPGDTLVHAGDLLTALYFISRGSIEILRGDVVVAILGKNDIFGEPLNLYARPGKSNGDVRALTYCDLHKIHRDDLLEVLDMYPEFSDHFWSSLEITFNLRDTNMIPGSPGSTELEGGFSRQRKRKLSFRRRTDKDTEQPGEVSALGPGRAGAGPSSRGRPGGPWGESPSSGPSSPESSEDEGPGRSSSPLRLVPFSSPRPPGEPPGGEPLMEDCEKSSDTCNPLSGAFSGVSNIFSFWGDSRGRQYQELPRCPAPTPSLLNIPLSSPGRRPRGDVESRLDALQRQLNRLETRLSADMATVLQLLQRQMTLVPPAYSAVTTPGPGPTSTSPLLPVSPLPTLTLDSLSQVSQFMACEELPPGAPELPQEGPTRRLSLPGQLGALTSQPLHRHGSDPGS
Cytochrome P450 3A4 (Homo sapiens), sequence (P08684 whole entry, looked up): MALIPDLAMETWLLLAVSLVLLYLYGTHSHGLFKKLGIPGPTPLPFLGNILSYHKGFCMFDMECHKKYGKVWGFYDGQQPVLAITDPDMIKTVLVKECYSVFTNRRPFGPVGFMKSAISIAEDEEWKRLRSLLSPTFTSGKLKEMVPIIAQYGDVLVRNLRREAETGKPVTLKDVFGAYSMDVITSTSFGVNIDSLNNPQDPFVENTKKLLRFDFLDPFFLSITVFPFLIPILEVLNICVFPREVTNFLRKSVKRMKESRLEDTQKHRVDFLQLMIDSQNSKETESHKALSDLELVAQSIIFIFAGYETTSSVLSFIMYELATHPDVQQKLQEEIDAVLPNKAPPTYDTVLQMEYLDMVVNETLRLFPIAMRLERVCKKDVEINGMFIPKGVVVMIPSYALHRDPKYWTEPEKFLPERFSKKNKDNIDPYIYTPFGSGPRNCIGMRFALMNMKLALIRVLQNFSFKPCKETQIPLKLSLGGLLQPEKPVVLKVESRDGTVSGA
Thyrotropin-releasing hormone receptor (Homo sapiens), sequence (P34981 whole entry, looked up): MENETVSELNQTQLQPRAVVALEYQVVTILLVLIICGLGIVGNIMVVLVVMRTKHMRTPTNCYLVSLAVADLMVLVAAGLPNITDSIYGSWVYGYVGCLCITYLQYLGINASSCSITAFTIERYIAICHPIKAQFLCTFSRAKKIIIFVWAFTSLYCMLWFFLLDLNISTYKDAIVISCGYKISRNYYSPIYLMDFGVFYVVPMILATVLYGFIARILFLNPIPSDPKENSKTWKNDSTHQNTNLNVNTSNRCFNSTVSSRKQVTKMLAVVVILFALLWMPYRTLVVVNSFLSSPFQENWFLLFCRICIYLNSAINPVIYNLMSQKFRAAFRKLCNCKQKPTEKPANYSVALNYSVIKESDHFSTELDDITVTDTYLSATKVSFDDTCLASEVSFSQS
Nuclear receptor subfamily 1 group I member 2 (Rattus norvegicus), sequence (Q9R1A7 whole entry, looked up): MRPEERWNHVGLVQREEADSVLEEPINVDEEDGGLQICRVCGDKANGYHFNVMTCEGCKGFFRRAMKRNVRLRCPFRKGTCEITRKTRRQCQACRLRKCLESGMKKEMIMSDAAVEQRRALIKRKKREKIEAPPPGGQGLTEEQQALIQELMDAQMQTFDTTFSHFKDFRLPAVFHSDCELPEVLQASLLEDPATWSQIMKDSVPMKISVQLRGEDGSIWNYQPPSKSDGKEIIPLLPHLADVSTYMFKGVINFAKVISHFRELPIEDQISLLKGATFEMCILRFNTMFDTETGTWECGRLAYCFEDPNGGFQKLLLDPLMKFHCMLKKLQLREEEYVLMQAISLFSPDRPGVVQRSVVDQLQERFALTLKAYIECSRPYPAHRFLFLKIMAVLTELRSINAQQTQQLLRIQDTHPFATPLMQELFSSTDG
Cytochrome P450 2C19 (Homo sapiens), sequence (P33261 whole entry, looked up): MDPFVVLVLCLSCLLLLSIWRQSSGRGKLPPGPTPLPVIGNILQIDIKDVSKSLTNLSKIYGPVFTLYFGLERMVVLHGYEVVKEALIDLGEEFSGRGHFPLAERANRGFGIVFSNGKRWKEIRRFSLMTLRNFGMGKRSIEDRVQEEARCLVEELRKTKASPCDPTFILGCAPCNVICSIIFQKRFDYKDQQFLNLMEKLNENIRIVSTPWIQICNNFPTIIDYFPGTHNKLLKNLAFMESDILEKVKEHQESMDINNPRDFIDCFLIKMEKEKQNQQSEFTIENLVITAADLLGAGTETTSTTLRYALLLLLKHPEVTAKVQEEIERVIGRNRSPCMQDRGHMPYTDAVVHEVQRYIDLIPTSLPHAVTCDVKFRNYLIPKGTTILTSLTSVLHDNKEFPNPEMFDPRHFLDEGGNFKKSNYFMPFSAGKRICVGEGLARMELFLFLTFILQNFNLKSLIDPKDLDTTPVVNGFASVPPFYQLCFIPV

`CCOC(=O)c1ccc(OC(=O)CCCCCN=C(N)N)cc1`: in assay [1], the outcome was inactive. Moreover, the Potency entry in assay [2], in [3], in assay [4], in assay [5], in [6] and in assay [8] was “inactive” in each case. Besides, the Potency entry in [9], in [11], in [12], in assay [13] and in assay [14] was “inactive” each time. Besides, the max activation in [7] is 0.318%. In addition, the Potency in assay [10] was 0.309 µM (active).
Turning to `Oc1ccccc1-c1nnco1`, the compound was classed as inactive in assay [1] and in assay [15]. Further, the Potency result in assay [2], in [3], in assay [4], in assay [6], in [10] and in assay [11] was “inactive” each time. The Potency entry in assay [12], in [13] and in assay [14] was “inactive” each time. For the same compound, the Potency in assay [16] is 30.9 µM (active).
Consider `CC(CO)c1ccccc1` (configuration not stated), for which the outcome in assay [1] and in [15] was inactive. Moreover, the Potency result in [2], in [3], in assay [4], in assay [6], in assay [10] and in [11] was “inactive” in each case. Further, the Potency entry in assay [12], in assay [16], in [13] and in assay [14] was “inactive” each time.
Consider `COC(=O)C1CC(=O)C(C(=O)OC)CC1=O` (configuration not stated), for which the activation is 0.0574% [at 5.23 µM] in assay [1] and 2.25% [at 8.39 µM] in assay [6]. Besides, the activity change, negative = cytotoxicity is 1.52% [at 8.39 µM] in [2] and 8.06% [at 8.39 µM] in assay [4]. In addition, the caspase activation in [3] is 0.89% [at 8.39 µM]. Moreover, the caspase-3/7 activation in assay [15] is 0.641% [at 8.39 µM]. Moreover, the activity change, negative = inhibition in assay [10] is -3.24% [at 10.5 µM]; in assay [12] it was -7.95% [at 10.5 µM]; in assay [13] it was 0.39% [at 6.97 µM]; in assay [14], 9.87% [at 10.5 µM].
`CC(C)(C)NC(N)=O`: the call in assay [1] and in assay [15] was inactive. Further, the Potency result in assay [2], in assay [3], in assay [4], in assay [6], in [10] and in assay [12] was “inactive” in each case. For the same compound, the Potency entry in assay [13] and in assay [14] was “inactive” in each case. The Potency in assay [11] was 71 µM (active); in [16], 17.8 µM (active).
`Cc1cc(NC(=O)C2=C(O)c3ccccc3S(=O)(=O)N2C)no1`: the result in assay [1] and in assay [15] was inactive. The Potency result in assay [2], in [3], in [4], in assay [11] and in assay [13] was “inactive” in each case.
As to `Cc1[nH]cnc1-c1ccc(Cl)cc1`, the outcome in [1] and in assay [15] was inactive. Moreover, the Potency entry in [2], in assay [3], in assay [4], in assay [5] and in assay [13] was “inactive” throughout. Further, the Potency is 13.8 µM (active) in [10], 15.5 µM (active) in assay [11], 15.5 µM (active) in [12] and 2.19 µM (active) in [16].
On to `CCCN1C[C@H](CSC)C[C@@H]2c3cccc4[nH]cc(c34)C[C@H]21`, for which the call in assay [1] and in assay [15] was inactive. The Potency result in [2], in assay [3], in [4], in assay [6], in assay [12] and in assay [16] was “inactive” each time. Further, the Potency in assay [10] was 0.155 µM (active); in [13] it was 7.56 µM (active).
For the compound `CC(C)NCC(O)COc1ccc(COCCOC(C)C)cc1` (configuration not stated), the call in assay [1] was inactive. The Potency result in assay [2], in assay [3], in [4], in [5], in assay [6] and in assay [8] was “inactive” throughout. Moreover, the Potency entry in [9], in [10], in assay [11], in assay [12], in assay [16] and in assay [13] was “inactive” throughout. Moreover, the max activation in assay [7] was -3.07%.
In the case of `CC(C)NCC(O)COc1cccc2[nH]ccc12` (configuration not stated), the call in assay [1] and in assay [15] was inactive. The Potency entry in [2], in assay [3], in [4], in assay [5] and in assay [13] was “inactive” throughout.
With `N[C@@H](COP(=O)(O)O)C(=O)O`, the results for the activation in assay [1] and in [6] were -0.175% [at 11.8 µM] and 9.49% [at 19 µM], respectively. The activity change, negative = cytotoxicity in assay [2] is 17.9% [at 19 µM]; in assay [4] it was 4.45% [at 19 µM]. Moreover, the caspase activation in assay [3] was 0.675% [at 19 µM]. In addition, the caspase-3/7 activation in assay [15] is 0.116% [at 19 µM]. In assay [7], the max activation is -0.35%. The Potency result in assay [8], in [9] and in assay [16] was “inactive” throughout. Moreover, the results for the activity change, negative = inhibition in assay [11], in assay [13] and in assay [14] were 14.8% [at 23.6 µM], 2.29% [at 15.8 µM] and 2.53% [at 23.6 µM], respectively.

These data come from PubChem BioAssay (Tox21).
